# Only some compounds are listed: those with a hit (about 1.5% of all), similar ones and a draw of the others.
# Rin1-Abl PPI inh – human Rin1-Abl interaction inhibition; 360,000 tested, 0.4% active; TR-FRET Rin1/Abl binding, biochemical; inhibition, % at 7.35 µM; P00519+Q13671; in the data active = inhibition above about 5%, passing the limit was not always enough
# AI-2 QS mod – Vibrio harveyi AI-2 quorum sensing modulation; Vibrio harveyi JMH597 AI-2 luminescence/OD600 ratio, 9 h; stronger effect = lower value; strain lacks LuxN and CqsS sensors; 0 = neutral-control median; activity change, % at 7.5 µM; 300,000 tested, 0.4% active; AID 2094; in the data active = activity change below about -75%, passing the limit was not always enough;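 also: luminescence divided by OD600 gain over 9 h not by final OD600 alone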
# ARNT-TACC3 inh – disruptors of human ARNT/TACC3 interaction; inhibition, % at 9.99 µM; 390,000 tested, 0.66% active; AlphaScreen His-ARNT PAS-B/GST-TACC3 binding, luminescence; TACC3 fragment carries E629A point mutation;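 active = mean inhibition of replicates at least 50% and at least half of replicates each reaching 50%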;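 also: 0% = complete ARNT plus TACC3 wells and 100% = ARNT alone without TACC3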
# HGIII-sPLA2 inh – Blocks human group III sPLA2 activity; AID 743126; QFRET BODIPY PC-A2 liposome hydrolysis, fluorescence; inhibition, % at 12.2 µM; Q9NZ20; 370,000 tested, 0.56% active;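 active = inhibition above mean plus 3 SD of compounds lying within the high and low control bounds, cut at about 19% in these data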;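 also: 0% = median of test compound wells and 100% = no enzyme DMSO wells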
# Target sequence (Q9NZ20 whole entry, looked up): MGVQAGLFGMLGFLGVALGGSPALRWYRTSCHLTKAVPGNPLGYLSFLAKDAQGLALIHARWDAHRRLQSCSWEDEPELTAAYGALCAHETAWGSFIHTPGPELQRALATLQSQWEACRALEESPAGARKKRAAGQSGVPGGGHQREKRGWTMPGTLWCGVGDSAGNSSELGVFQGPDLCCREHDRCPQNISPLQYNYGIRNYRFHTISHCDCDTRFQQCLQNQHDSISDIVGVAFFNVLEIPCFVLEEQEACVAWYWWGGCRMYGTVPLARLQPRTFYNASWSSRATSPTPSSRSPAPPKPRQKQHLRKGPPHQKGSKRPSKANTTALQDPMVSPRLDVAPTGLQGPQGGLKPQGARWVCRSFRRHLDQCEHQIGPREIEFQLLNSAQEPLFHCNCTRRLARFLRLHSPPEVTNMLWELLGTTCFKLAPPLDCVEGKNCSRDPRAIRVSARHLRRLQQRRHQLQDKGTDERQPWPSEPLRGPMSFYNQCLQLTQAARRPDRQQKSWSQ
# hGIII sPLA2 conf – human GIII-sPLA2 inhibition, confirmation. shares compounds with HGIII-sPLA2 inh. recombinant hGIII-sPLA2, BODIPY PC-A2 QFRET fluorescence. inhibition, % at 12.2 µM. 2,000 tested, 34% active. AID 743280;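 active = mean inhibition across triplicates above the hit cutoff set in the earlier primary screen, cut at about 19% in these data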;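 also: 0% = enzyme with DMSO and 100% = DMSO wells lacking enzyme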
# BODIPY interf – 535nm fluorescence interference, HGIII-sPLA2 counter-screen; shares compounds with HGIII-sPLA2 inh; BODIPY FL product fluorescence interference, QFRET; inhibition, % at 12.2 µM; 2,000 tested, 8.5% active;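 active = average inhibition above the solvent-only control mean plus 3 SD, cut at about 6% in these data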;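 also: 0% = DMSO with substrate plus product and 100% = DMSO with substrate alone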
# BODIPY interf DR – 535nm optical interference dose response, HGIII-sPLA2 counter-screen; shares compounds with HGIII-sPLA2 inh; BODIPY FL product fluorescence interference, cell-free; IC50, µM; 240 tested, under 10 active; AID 743455;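 active = IC50 at or below 10 µM; inactive = IC50 above 10 µM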
# * = called active by the depositor; · = no result given.
SMILES,Rin1-Abl PPI inh,AI-2 QS mod,ARNT-TACC3 inh,HGIII-sPLA2 inh,hGIII sPLA2 conf,BODIPY interf,others
Cc1c(NC(=S)N/N=C/c2ccc(Br)cc2)c(=O)n(-c2ccccc2)n1C,-2,24,3,20*,20*,-9,
CN(C)c1ccc(C=c2c3ccccc3n3c2cc(-c2ccccc2)[n+]3C)cc1,-18,·,28,31*,56*,-26,BODIPY interf DR=>122
COc1ccc(O)c(/C=N/NC(=S)Nc2cccnc2)c1,-1,25,67*,20*,27*,5,
C/C=C/c1cnc2c(c1)C(=O)N([C@@H](C)CO)C[C@H](C)[C@H](CN(C)C(=O)Nc1c(C)noc1C)O2,·,·,9,·,·,·,
Cc1cc(Br)cc(/C=N/NC(=O)c2ccc3c(c2)OCO3)c1O,-2,0,4,36*,40*,2,BODIPY interf DR=>122
CCOc1ccc(N=Nc2c(=O)[nH]n3c(C)cc(C)nc23)cc1,-14,20,1,0,·,·,
CC(=O)N1[C@@H]2Cn3c(cccc3=O)[C@H]1[C@@H](C(=O)NCc1ccc(F)cc1)[C@@H]2CO,·,·,1,·,·,·,
C(=N\Nc1nc2ccccc2[nH]1)/c1cccc2cccnc12,0,26,61*,37*,19,2,
COc1ccc(Cl)cc1C(Nc1cccnc1)c1ccc2cccnc2c1O (stereo not drawn),4,-82*,15,31*,35*,-3,BODIPY interf DR=>122
O=C(N/N=C(\c1ccccc1)c1cccnc1)c1ccc(O)cc1,-3,15,-2,-2,·,·,
CN(C)c1ccc(C(c2ccc(N(C)C)cc2)c2ccc([N+](=O)[O-])cc2)cc1,-2,·,5,20*,19,9.2*,
Cc1ccc(NC(=S)NNC(=O)c2nn(C)cc2Cl)cc1,2,16,29,34*,44*,2,BODIPY interf DR=>122
COc1ccc(NC(=O)CCCCCn2nnc3ccccc3c2=O)cc1OC,2,26,-5,1,·,·,
COc1ccc(NC(=O)Nc2ccc3c(c2)CC(=O)N([C@H](C)CO)C[C@@H](C)[C@H](CN(C)CC2CCCCC2)O3)cc1,·,·,2,·,·,·,
CC[n+]1c(/C=C/c2ccc(N(C)C)cc2)ccc2ccccc21,-34,-10,20,25*,43*,-14,BODIPY interf DR=>122
CN(C)S(=O)(=O)c1ccc(Cl)c(C(=O)NCCNC(=O)c2cc(S(=O)(=O)N(C)C)ccc2Cl)c1,2,23,3,21*,-2,-12,
Cc1ccc(S(=O)(=O)N(C)C[C@H]2Oc3ccc(NS(=O)(=O)c4c(C)noc4C)cc3CC(=O)N([C@@H](C)CO)C[C@@H]2C)cc1,·,·,13,·,·,·,
COc1ccccc1NC(=S)NC(C)C(c1cccs1)N1CCOCC1 (stereo not drawn),-2,6,0,25*,8,-11,
COCCCOc1cc(NCc2ccccc2)c2ncn(C(C)C)c2c1,1,·,35,10,·,·,
CNC(=S)NNC(=O)c1oc2nc(-c3ccccc3)cc(C)c2c1N,-5,17,1,25*,18,-2,
O=C(NC(=S)N1CCN(C/C=C/c2ccccc2)CC1)c1c(F)cccc1F,-2,7,-2,27*,24*,-2,
CCc1cnc(Nc2nc(C(N)Cc3ccc(Cl)cc3)cs2)nc1 (stereo not drawn),0,·,·,9,·,·,
CCN(CC)c1ccc(S(=O)(=O)N2CCCCC2)cc1NC(=O)C1CCC1,-2,9,-15,6,·,·,
O=C(C1CCCC1)N1CCCCN2[C@H](CO)[C@@H](c3ccc(-c4cccc(F)c4)cc3)[C@@H]2C1,·,·,8,·,·,·,
C[C@@H]1CN([C@@H](C)CO)C(=O)c2cc(NS(=O)(=O)c3cn(C)cn3)ccc2O[C@H]1CN(C)CC1CCCCC1,·,·,-11,·,·,·,
S=c1[nH]nc(-c2ccccc2)c2ccccc12,1,5,2,20*,25*,-3,
O=C(C[C@H]1CC[C@H]2[C@@H](COC[C@@H](O)CN2C(=O)Nc2ccc(F)cc2)O1)NCCc1ccccc1,·,·,6,·,·,·,

# Screening results from PubChem BioAssay.
